Assay results as given in PubChem BioAssay AID1159580 (chemical genetic matrix, 2015).
Hit rate of the full screen: of about 5,500 compounds, about 2,000 (36%) were called active. Another 18% or so got no clear call; they are omitted. No stated cut-off is given here; in the data, active means normalized growth mostly below about 0.91 (no sharp cut-off); inconclusive means no clear call, values can overlap the other calls; inactive means mostly above about 0.92. The list shows a part of the results.

Experiment: chemical genetic growth profiling, strain panel (AID 1159580);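 further: tested at 20 µM; growth read once vehicle control cultures reached saturation at 30 °C; 1 = growth at the plate median or of vehicle wells; lower values mean less growth of the strain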
Conditions: S. cerevisiae deletion strains, growth OD

Measured: normalized growth

CC(=O)O[C@H]1CCC2(C)C3=C(CCC2C1(C)C)[C@@]1(C)CC[C@@H](C(C)CCC=C(C)C)[C@]1(C)CC3 (stereo partly drawn)
active: locus YIR030C, strain dcg1, hits give low values 1.08 [resistant]
inactive: locus YAL021C, strain ccr4, hits give low values 1.02 | locus YAL026C, strain drs2, hits give low values 1.03 | locus YAL030W, strain snc1, hits give low values 1.03 | locus YBL061C, strain skt5, hits give low values 1.04 | locus YBR009C, strain hhf1, hits give low values 1.03 | locus YBR021W, strain FUR4, hits give low values 0.912 | locus YBR023C, strain chs3, hits give low values 1.03 | locus YBR171W, strain sec66, hits give low values 1.05 | locus YBR229C, strain ROT2, hits give low values 1.04 | locus YBR231C, strain swc5, hits give low values 1.04 | locus YBR279W, strain paf1, hits give low values 1.02 | locus YCL011C, strain gbp2, hits give low values 1.04 | locus YCL016C, strain dcc1, hits give low values 1.03 | locus YCL029C, strain bik1, hits give low values 1.01 | locus YCL061C, strain MRC1, hits give low values 1.04 | locus YCL069W, strain vba3, hits give low values 1.03 | locus YCR088W, strain abp1, hits give low values 1.03 | locus YDL005C, strain med2, hits give low values 1.03 | locus YDL035C, strain GPR1, hits give low values 0.911 | locus YDL040C, strain nat1, hits give low values 1.03 | locus YDL074C, strain BRE1, hits give low values 0.973 | locus YDL101C, strain DUN1, hits give low values 1.02 | locus YDL185W, strain tfp1, hits give low values 1.05 | locus YDL192W, strain arf1, hits give low values 1.03 | locus YDR001C, strain nth1, hits give low values 1.03 | locus YDR069C, strain doa4, hits give low values 1.03 | locus YDR101C, strain arx1, hits give low values 1.02 | locus YDR137W, strain rgp1, hits give low values 1.02 | locus YDR150W, strain NUM1, hits give low values 1.05 | locus YDR159W, strain sac3, hits give low values 1.07 | locus YDR162C, strain NBP2, hits give low values 1.01 | locus YDR195W, strain ref2 1.03 | locus YDR297W, strain sur2, hits give low values 1.03 | locus YDR318W, strain mcm21, hits give low values 1.02 | locus YDR334W, strain swr1, hits give low values 1.04 | locus YDR335W, strain msn5, hits give low values 1.02 | locus YDR388W, hits give low values 1.06 | locus YDR392W, strain spt3, hits give low values 1.04 | locus YDR502C, strain sam2, hits give low values 1.01 | locus YEL003W, strain gim4, hits give low values 1.02 | locus YEL037C, strain rad23, hits give low values 1.02 | locus YEL061C, strain CIN8 (second series), hits give low values 1.03 | locus YEL061C, strain CIN8, hits give low values 1.04 | locus YER015W, strain faa2, hits give low values 1.03 | locus YER016W, strain bim1, hits give low values 1.04 | locus YER110C, hits give low values 1.06 | locus YER111C, strain swi4, hits give low values 1.04 | locus YER155C, strain BEM2 (second series), hits give low values 1.04 | locus YER155C, strain BEM2, hits give low values 1.03 | locus YER167W, strain BCK2, hits give low values 1.03 | locus YFR010W, strain ubp6, hits give low values 1.03 | locus YGL078C, strain dbp3, hits give low values 0.932 | locus YGL086W, strain mad1, hits give low values 1.02 | locus YGL167C, strain pmr1, hits give low values 1.04 | locus YGL173C, strain kem1, hits give low values 1.02 | locus YGL227W, strain vid30, hits give low values 1.03 | locus YGL240W, strain doc1, hits give low values 1.03 | locus YGL248W, strain PDE1, hits give low values 1 | locus YGL253W, strain hxk2, hits give low values 1.02 | locus YGR078C, strain PAC10, hits give low values 1 | locus YGR135W, strain pre9, hits give low values 1 | locus YGR229C, strain SMI1, hits give low values 0.963 | locus YGR252W, strain gcn5, hits give low values 0.884 | locus YHR013C, strain ard1, hits give low values 1.08 | locus YHR027C, strain rpn1, hits give low values 1.02 | locus YHR079C, strain IRE1 (second series), hits give low values 1.06 | locus YHR094C, strain hxt1, hits give low values 1.06 | locus YHR129C, strain ARP1, hits give low values 1.04 | locus YHR142W, strain chs7, hits give low values 1.04 | locus YHR200W, strain rpn10, hits give low values 1.03 | locus YIL066C, strain RNR3, hits give low values 1.02 | locus YIL073C, strain SPO22, hits give low values 1.06 | locus YIL125W, strain kgd1, hits give low values 1.01 | locus YJL092W, strain hpr5, hits give low values 1.03 | locus YJL095W, strain BCK1 (second series), hits give low values 1.03 | locus YJL095W, strain BCK1, hits give low values 1.03 | locus YJL115W, strain asf1, hits give low values 1.04 | locus YJL129C, strain trk1, hits give low values 1.07 | locus YJL134W, strain LCB3, hits give low values 1.04 | locus YJL154C, strain vps35, hits give low values 1.03 | locus YJL164C, strain tpk1, hits give low values 1.02 | locus YJL166W, strain qcr8, hits give low values 1.03
